TDP1 inh: blocks human tyrosyl-DNA phosphodiesterase 1; Q9NUW8; Potency, µM (top dose mostly 130 µM), without a hit: top-dose activity change, negative = inhibition, actives largely listed as inhibitors; 350,000 compounds, 0.28% hits; recombinant TDP1, AlphaScreen DNA substrate cleavage; also: nearly all actives have a fitted effect of over 40% in size
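Steps: enzyme plus compound, 15 min RT; add biotin/phosphotyrosine-FITC oligonucleotide (15 nM final), react 5 min; add donor/acceptor beads (10 ug/ml final), 10 min; read AlphaScreen. Tdp1 at 1 nM final.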
FEN1 inh: inhibitors of human flap endonuclease 1. P39748. Recombinant FEN1 flap cleavage, fluorescence, 15 min. Potency, µM (highest dose often 114 µM), without a hit: at the top dose activity change, negative = inhibition, most hits filed as inhibitors. 390,000 compounds, 0.35% hits; also: nearly all actives have a fitted effect of over 65% in size
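FEN1 at 10 nM preincubated with compounds 15 min at room temperature, then flap DNA substrate added at 50 nM final. Signal read at 0 and 15 min; concentration-response fitted with four-parameter Hill equation.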
APE1 inh: blocks human APE1 abasic DNA cleavage; AID 2517; 350,000 compounds, 0.35% hits; recombinant APE1, TAMRA/BHQ-2 abasic DNA cleavage fluorescence; Potency, µM (doses to about 65.8 µM), inactives show at the top dose activity change, negative = inhibition, usual class: inhibitors; P27695;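 also: plate controls were vehicle for no effect and reference inhibitor for full effect; nearly all actives have a fitted effect of over 55% in size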
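Quantitative HTS: incision of a TAMRA/BHQ-2 double-stranded substrate bearing a tetrahydrofuran abasic site by 0.75 nM APE1 raises fluorescence. Substrate 50 nM final, added after 15 min compound preincubation at room temperature; progress as third-minus-first kinetic read difference.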
RECQ1 inh: RECQ1 (human) helicase inhibition; P46063; RECQ1 DNA unwinding, red fluorescence kinetic read; Potency, µM (titrated, usually from 57.3 µM), without a hit: at the top dose activity, negative = inhibition, most hits filed as inhibitors; 240,000 compounds, 0.54% hits;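 also: plate controls were vehicle for no effect and no enzyme for full effect; nearly all actives have a fitted effect of over 30% in size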
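RECQ1T1 50 nM; forked duplex (20 bp + 30-nt ss tails) 200 nM, ATP 2 mM final; pH 8.0, 2 mM MgCl2, 2.5 ug/ml poly(dI-dC); 15 min compound preincubation; discontinuous kinetic read over 2 h at RT.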
BLM inh-1: Bloom syndrome helicase (human) inhibition. P54132. recombinant BLM DNA unwinding, fluorescence dequenching. Potency, µM (titrated, usually from 56.1 µM), for inactives: at the top dose activity change, negative = inhibition, actives largely listed as inhibitors. 350,000 compounds, 0.2% hits. AID 2528;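 also: plate controls were vehicle for no effect and no enzyme for full effect; nearly all actives have a fitted effect of over 35% in size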
Target sequence (P54132 whole entry, looked up): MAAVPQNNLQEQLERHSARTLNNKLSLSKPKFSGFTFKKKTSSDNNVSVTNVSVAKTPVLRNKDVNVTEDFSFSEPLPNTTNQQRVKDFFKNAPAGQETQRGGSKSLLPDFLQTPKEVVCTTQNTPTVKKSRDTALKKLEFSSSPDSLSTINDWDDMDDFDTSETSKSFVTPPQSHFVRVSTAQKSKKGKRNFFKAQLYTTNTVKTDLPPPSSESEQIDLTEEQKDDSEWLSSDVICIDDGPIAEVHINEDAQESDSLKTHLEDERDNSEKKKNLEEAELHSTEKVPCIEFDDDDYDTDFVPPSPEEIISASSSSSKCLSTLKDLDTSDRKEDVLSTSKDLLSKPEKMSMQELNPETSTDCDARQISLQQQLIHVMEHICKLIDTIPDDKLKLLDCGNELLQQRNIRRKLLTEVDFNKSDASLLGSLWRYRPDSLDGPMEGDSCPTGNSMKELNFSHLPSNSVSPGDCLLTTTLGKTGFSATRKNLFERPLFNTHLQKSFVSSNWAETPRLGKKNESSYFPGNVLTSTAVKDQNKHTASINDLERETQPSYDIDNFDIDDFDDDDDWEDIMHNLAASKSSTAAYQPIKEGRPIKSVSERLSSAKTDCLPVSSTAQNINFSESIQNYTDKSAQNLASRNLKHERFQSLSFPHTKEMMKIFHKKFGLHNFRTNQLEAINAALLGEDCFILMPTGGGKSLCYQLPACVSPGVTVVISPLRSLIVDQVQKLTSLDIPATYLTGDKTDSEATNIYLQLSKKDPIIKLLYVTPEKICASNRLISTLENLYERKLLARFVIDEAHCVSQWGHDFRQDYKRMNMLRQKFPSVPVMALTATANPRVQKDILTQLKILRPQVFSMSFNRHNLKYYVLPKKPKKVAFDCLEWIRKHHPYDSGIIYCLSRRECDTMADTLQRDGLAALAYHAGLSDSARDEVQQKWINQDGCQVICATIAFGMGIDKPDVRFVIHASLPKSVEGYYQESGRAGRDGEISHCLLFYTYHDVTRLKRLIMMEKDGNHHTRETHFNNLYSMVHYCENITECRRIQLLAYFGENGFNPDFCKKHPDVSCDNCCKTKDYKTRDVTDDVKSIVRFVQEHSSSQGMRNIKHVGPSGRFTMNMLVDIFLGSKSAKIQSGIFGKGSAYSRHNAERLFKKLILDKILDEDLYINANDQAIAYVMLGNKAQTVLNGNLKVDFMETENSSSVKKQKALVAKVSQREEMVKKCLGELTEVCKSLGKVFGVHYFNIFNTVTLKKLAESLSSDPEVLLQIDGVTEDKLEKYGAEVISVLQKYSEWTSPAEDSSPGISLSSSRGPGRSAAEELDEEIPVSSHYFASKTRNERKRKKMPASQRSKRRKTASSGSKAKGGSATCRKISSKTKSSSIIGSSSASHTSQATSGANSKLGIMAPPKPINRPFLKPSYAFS
BLM inh-2: BLM (human) helicase inhibition, confirmation. shares compounds with BLM inh-1. BLM DNA unwinding, fluorescence quenching, biochemical. Potency, µM, without a hit: max response, negative = inhibition, hits mostly inhibitors. 220 compounds, 40% hits. AID 2585;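 also: strand separation dequenches TAMRA so unwinding raises red fluorescence; series mostly up to about 69 µM; nearly all actives have a fitted effect of over 45% in size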
Active calls of the source: *; i = inactive; ? = inconclusive; nt = no result shown; [ ] = another dose, or the depositor's remark. This is a sample that favours compounds with a hit; in the whole collection about 0.92% have one here. Calls follow the shape of the dose curve; as a rule, active = well fitted curve in the direction sought with a large enough effect; inconclusive = small, poorly fitted or top-dose-only effect, or another doubt; inactive = no such curve, though single readings can be large; an effect the other way counts as inactive or inconclusive. Unless noted, % is scaled to controls: 0 for no effect and ±100 for the full control effect; potency is read from the fitted curve at half-maximal effect.

SMILES	TDP1 inh	FEN1 inh	APE1 inh	RECQ1 inh	BLM inh-1	BLM inh-2
CN(C)C(=O)c1ccc(-c2cncnc2NCc2ccccc2)cc1	nt	nt	-3.9%	-0.2%	-1.7%	nt
ClCC1CSC(=NC23CC4CC(CC(C4)C2)C3)O1 (configuration not stated)	0.0%	9.6%	1.6%	11.9%	-4.7%	nt
Cn1c(SCC(=O)c2cc(Cl)c(Cl)s2)nnc1-c1ccco1	0.0%	-21.0%	1.6%	-6.1%	12.6µM*	?
CC1=NN(c2ccccc2)C(=O)/C1=C\C=C1/N(C)c2ccccc2C1(C)C	8.2%	?	-2.8%	-8.6%	-5.9%	nt
O=C(CSc1n[nH]c(=O)[nH]c1=O)Nc1ccc2c(c1)C(=O)c1ccccc1C2=O	nt	28.2µM*	?	i	12.6µM*	16.2µM*
CC(=O)c1ccc2c3c(cccc13)CC2	4.2%	3.6%	-0.8%	-2.0%	-0.1%	nt
Cc1ccc(CNC(=O)CSc2c(C(C)C)cnc3c2c(=O)n(C)c(=O)n3C)cc1	5.4%	-6.7%	nt	nt	2.9%	nt
Cc1ccc(-c2nn3c(C)nnc3s2)cc1NC(=O)c1ccc(-c2ccc(Cl)cc2Cl)o1	nt	56.2µM*	-2.3%	i	11.2µM*	7.25µM*
CC(=O)N[C@@H](Cc1ccc(O)cc1)C(=O)N[C@H](C(=O)N[C@@H](C)C(=O)N[C@H](C#N)CC(=O)O)C(C)C	nt	nt	-40.4%	nt	nt	nt
COc1ccc2c(c1)Cc1sc(NC(=O)c3cccnc3)nc1-2	2.5%	-1.5%	?	-2.5%	17.8µM*	?
CC(C)(C)OC(=O)Cc1nnc(C(C(=O)OCc2ccccc2)c2ccccc2)s1 (configuration not stated)	-5.1%	nt	nt	nt	nt	nt
CCn1ncc(Br)c1C(=O)Nc1ccc(C(=O)OC(C)C)cc1	-4.0%	-5.7%	-2.6%	-12.1%	3.55µM*	?
O=C(CSc1ccccn1)Nc1ccc2c(c1)C(=O)c1ccccc1C2=O	22.4µM*	?	?	-0.9%	25.1µM*	?
N#C/C(=C\c1ccc(OC(=O)c2cccs2)cc1)c1nc2ccccc2[nH]1	-4.3%	1.0%	6.9%	7.4%	20µM*	-8.4%
CN(C(=O)COC(=O)c1ccccc1OCC(=O)Nc1ccc(Br)cc1)c1ccccc1	nt	6.2%	nt	nt	nt	nt
COc1cc(C2Nc3ccccc3C(=O)N2Cc2ccccc2)ccc1OCc1ccc(NC(C)=O)cc1 (configuration not stated)	0.5%	nt	nt	nt	nt	nt
CCN1C(=O)[C@H]2[C@H]3[C@H](O)[C@H](O)C/C(=N/O[C@@H](C)c4cn([C@H](CO)Cc5ccccc5)nn4)[C@@H]3CC[C@@H]2C1=O	6.9%[21 µM]	nt	-6.7%[12.4 µM]	11.4%[11.5 µM]	1.5%[12.4 µM]	nt
Cc1ccccc1NC(=O)CN1C(=O)S/C(=C\c2ccc(-c3cccc(C(=O)O)c3C)o2)C1=O	5.4%	-13.0%	0.1%	i	-1.3%	nt
COc1ccc(OC)c(NC(=O)COC(=O)c2cc3c(s2)CCC3)c1	2.82µM*	?	12.1%	?	15.8µM*	18.2µM*
OC(Cc1ccc2ccccc2n1)c1c(Cl)cccc1Cl (configuration not stated)	nt	12.4%	nt	nt	nt	nt
Cc1ccc(NC2=CC(=O)c3sc(C)nc3C2=O)cc1	17.4%	nt	?	-2.6%	7.94µM*	20.4µM*
CN(C)c1ccc(/C=C2\CCc3ccccc32)cc1	nt	0.4%	nt	nt	nt	nt
O=C(O)C1CSC(c2ccco2)N1 (configuration not stated)	nt	?	14.1µM*	31.6µM*	25.1µM*	3.3%
Cc1ccc(Cn2c(C(C)NC(=O)c3ccccc3)nc3ccccc32)cc1 (configuration not stated)	5.1%	-2.1%	nt	nt	-9.6%	nt
N#Cc1c2nc3ccccc3nc2n2cc(NC(=O)c3ccc(F)cc3)ccc12	2.8%	?	3.5%	-6.2%	12.6µM*	7.25µM*
SMILES	TDP1 inh	FEN1 inh	APE1 inh	RECQ1 inh	BLM inh-1	BLM inh-2
FC(F)(F)c1cc(Oc2ccccc2Cl)nc(-c2ccccn2)n1	4.0%	3.7%	2.6%	-5.3%	4.47µM*	4.08µM*
Cc1cccc(Nc2nn3c(=O)c4cc5c(cc4nc3s2)OCO5)c1	nt	4.1%	nt	nt	11.2µM*	10.2µM*
O=C1CCCC=C1[C@@H](O)CCOC(c1ccccc1)(c1ccccc1)c1ccccc1	0.6%	nt	-1.3%	-8.7%	-4.9%	nt
CC[n+]1ccc(/C=C/c2c[nH]c3ccccc23)cc1	nt	?	-15.2%	nt	-7.4%	nt
N#Cc1sc2nc(-c3ccccc3)cc(-c3ccco3)c2c1N	-8.3%	?	?	?	3.98µM*	4.08µM*
O=C(CSc1nc2ccccc2c(=O)[nH]1)Nc1ccc([N+](=O)[O-])cc1	0.3%	8.0%	12.1%	nt	nt	nt
O=C(O)CC/C(=C/c1cccc(NC(=O)c2ccccc2Cl)c1)c1nc2ccccc2s1	nt	-18.6%	nt	nt	nt	nt
CCOC(=O)CSc1nc2cc(OC)c(OC)cc2cc1C#N	-0.3%	-8.2%	nt	nt	nt	nt
CCOc1ccc(C(=O)Nc2cccc(NC(=O)c3ccc(C(C)(C)C)cc3)c2)cc1Br	1.0%[2.28 µM]	-15.4%	nt	nt	-8.4%	nt
O=C(CCl)Nc1ccccc1Sc1ccc(Cl)cc1	-5.7%	-3.1%	9.2%	i	15.8µM*	11.5µM*
COc1ccccc1CNC(=O)/C=C/c1ccc(Br)o1	-9.8%	4.8%	14.2%	-8.5%	10µM*	-11.0%
Cc1ccc(Nc2nc(NCc3ccco3)nc3nccnc23)cc1C	-2.9%	-15.0%	nt	nt	nt	nt
CCOC(=O)C1CCN(c2nc3ccccc3n2CC(=O)c2ccccc2)CC1	-3.8%	19.1%	0.1%	i	20µM*	-1.7%
O=C(N/N=C/c1ccccn1)c1sc2ccccc2c1Cl	9.4%	?	-5.4%	-26.7%	-10.8%	nt
CC(C)CN(C(=O)COC(=O)c1cc2c(s1)CCC2)C1CCS(=O)(=O)C1 (configuration not stated)	12.6µM*	?	12.6µM*	?	25.1µM*	?
O=C1C(Cl)=C(NCCN2CCOCC2)C(=O)c2ncccc21	4.9%	nt	?	?	5.01µM*	5.76µM*
O=C(Nc1cc(Cl)cc(Cl)c1)c1cnn2c1NC(=C1CC1)C=C2C(F)F	nt	-4.5%	nt	nt	nt	nt
CCN(CCO)c1nc(SC)nc2c1sc1nc(-c3ccco3)c3c(c12)CCC3	3.9%	-8.8%	?	-5.4%	10µM*	?
COc1cccc(=O)c2c(C)n(CC(=O)c3ccccc3)c(C)c12	6.0%	-13.9%	-2.8%	-17.6%	25.1µM*	3.6%
O=C(O)c1ccc2cc(-c3ccc(O)c(C45CC6CC(CC(C6)C4)C5)c3)ccc2c1	13.5%	nt	0.8%	i	-25.2%	nt
COc1ccc2[nH]c(C)c(C(=O)CNc3nccs3)c2c1	nt	-5.1%	nt	nt	nt	nt
COc1ccc(/C=C/C(=O)c2c(OC)cc(O)cc2OC)cc1	17.4%	nt	-6.3%	-13.4%	-11.5%	nt
